Screens as filed in PubChem.
Casp6 inh: blocks human caspase-6 cleavage activity; P55212; purified caspase-6, Z-VEID-R110 cleavage fluorescence; inhibition, % at 12.5 µM; actives 0.53% (n = 350,000); AID 686996;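 active = mean inhibition across replicates at least about 35%, with every replicate also reaching that limit, limit read from the data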;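 note: 0% = median of neutral control wells and 100% = no fluorescence left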
Target sequence (P55212 24-179 limits assumed): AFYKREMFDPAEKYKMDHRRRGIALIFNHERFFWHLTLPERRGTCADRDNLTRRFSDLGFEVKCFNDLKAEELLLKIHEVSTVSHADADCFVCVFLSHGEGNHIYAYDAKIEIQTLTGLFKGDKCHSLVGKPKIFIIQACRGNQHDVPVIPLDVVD
Target sequence (P55212 194-293 limits assumed): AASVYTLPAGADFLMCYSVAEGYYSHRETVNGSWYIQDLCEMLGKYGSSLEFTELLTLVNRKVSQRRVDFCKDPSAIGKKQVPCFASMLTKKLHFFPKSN
F508del corr: CFTR F508del correction in bronchial cells. CFBE cells, YFP halide quenching; stimulated with forskolin plus potentiator P3; % fluorescence drop versus neutral controls. activity (quench increase), % at 7.58 µM. actives 0.36% (n = 350,000);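 active = mean added fluorescence quench of at least 8% versus neutral control, with both replicates also reaching 8%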;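 note: cells transiently co-express mutant CFTR-F508del with the halide-sensitive YFP; corrector assay measuring rescue of mutant channel to the surface after 24 h compound exposure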
NSD2 HMT inh: inhibitors of human histone methyltransferase NSD2. O96028. NSD2 peptide methylation, AlphaScreen, 120 min. inhibition, % at 12.5 µM. actives 0.54% (n = 310,000); in the data active = inhibition above about 50%
ALR H2O2 inh: blocks human ALR sulfhydryl oxidase activity; inhibition, % (test concentration not listed); actives 3.8% (n = 290,000); purified ALR, DTT oxidation, H2O2 HRP-luminol luminescence;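 active = mean replicate inhibition above about 79%, with every replicate also reaching it, limit read from the data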
PglD inh: blocks C. jejuni PglD acetyltransferase activity; actives 0.098% (n = 360,000); purified PglD enzyme, DTNB colorimetric CoA detection; inhibition, % at 12.5 µM; in the data active = inhibition above about 16%, passing the limit was not always enough
HIV Env fusion: HIV envelope-mediated fusion inhibition; actives 1.1% (n = 360,000); AID 651610; inhibition, % at 12.3 µM; HeLa-JRFL Env/CEM21 cell fusion, luciferase;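 active = mean replicate inhibition score of at least 50 and every replicate individually at or above 50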;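 note: 0% = plate neutral controls and 100% = maraviroc near 300 nM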
The depositor's hits bear a star; nt = no result shown; [ ] = remark or other dose. A selection: hits, their analogues and other compounds. The true share with any hit is near 4.1%.

SMILES | Casp6 inh | F508del corr | NSD2 HMT inh | ALR H2O2 inh | PglD inh | HIV Env fusion
CC1(Cc2ccc(Cl)cc2)C(=O)Nc2ccc(S(=O)(=O)NC3CCCCC3)cc21 (configuration not stated) | 0 | 5 | 17 | nt | 4 | 91*
Cc1noc(C)c1S(=O)(=O)Nc1ccc2c(c1)C(=O)N([C@H](C)CO)C[C@H](C)[C@@H](CN(C)S(=O)(=O)c1ccc(F)cc1)OCCCC[C@H](C)O2 | 5 | 2 | nt | nt | -1 | 4[16.7 µM]
CCOc1cc(/C=N/Nc2nc(C)cc(=O)[nH]2)ccc1O | 1 | 2 | -2 | 96* | 6 | -7
CC(C)(C)OC(=O)NCc1n[nH]c(=S)n1C1CC1 | 2 | -2 | -2 | 86* | -2 | -27
COc1ccc(N2CCN(C(=O)Cc3ccc(C)cc3)CC2)cc1 | 0 | 2 | 4 | 80* | 0 | 1
COCOc1ccc(-c2cc(=O)c3c(OCOC)cc(OCOC)cc3o2)cc1 | nt | nt | nt | -8 | -3 | nt
Nc1nonc1C(=O)NCCNCc1cc(Br)ccc1OCc1ccccc1F | nt | nt | 0 | -8 | 4 | 78*
CCC(C)c1ccc(O)c(NC(=S)NC(=O)c2cccnc2)c1 (configuration not stated) | -2 | 0 | 0 | 98* | nt | -8
CN1C[C@@H]2[C@H](c3ccccc31)[C@@H](CO)N2C(=O)C1CCCCC1 | 0 | 0 | nt | nt | 0 | nt
CN(C(=O)c1cccc(NC(=O)Cc2cccc(NC(=O)C3CCCN(C(=O)C4CCC4)C3)c2)c1)C1CCC1 (configuration not stated) | 8 | 2 | nt | nt | 4 | 85*
COC(=O)c1cccc(C(=O)N2CCCC(Nc3ccc(C)c(C)c3)C2)c1 (configuration not stated) | 2 | -5 | 9 | 98* | -1 | 8
Cc1ccccc1NC(=O)CN1C(=O)S/C(=C\c2ccc(-c3cc(C(=O)O)ccc3C)o2)C1=O | 0 | -2 | 14 | nt | nt | 23
CC(=O)OCCCNc1cc(SCc2ccco2)c2nonc2c1[N+](=O)[O-] | nt | nt | 0 | 90* | nt | -14
O=C1C=CCC(/C=C/c2ccccc2)O1 (configuration not stated) | 2 | 15* | nt | 3 | nt | nt
COc1ccc(-c2cc(C(F)F)n3ncc(C(=O)N4CCN5CCCC5C4)c3n2)cc1 (configuration not stated) | nt | nt | 2 | -5 | -4 | -114
Cc1oc(-c2ccccc2)cc1C(=O)Nc1cccc(C(=O)O)c1 | nt | nt | 2 | 84* | 3 | -25
CCOC(=O)N1CCN(C(=O)CS(=O)Cc2nc(-c3cccc(C)c3)oc2C)CC1 (configuration not stated) | 0 | -2 | nt | 99* | -3 | -9
CCCCC[C@H](C)N1C[C@H](COCc2ccccc2)Oc2cc(N3CCC[C@H]3C(N)=O)ccc2S1(=O)=O | 0 | -3 | nt | nt | nt | 44
CCOC(=O)c1c(NCC2CCCO2)c2ccccc2[nH]c1=O (configuration not stated) | nt | nt | -4 | -6 | nt | nt
Nc1ccc(NC(=O)c2ccc(C(=O)Nc3ccc(N)cc3)cc2)cc1 | 7 | 2 | -1 | -9 | -2 | 6
Cn1cc(-c2ccc(Cl)cc2)cc(C#N)c1=O | 0 | 0 | -4 | -3 | nt | -28
CC(C)[C@H](NC(=O)N1CC(=O)Nc2ccccc21)C(=O)Nc1nccs1 | -4 | 0 | 10 | 91* | nt | -2
CCCC(=O)Nc1ccc2c(c1)C(=O)N(C)C[C@H](OC)[C@H](C)CN(C(C)=O)[C@@H](C)CO2 | 1 | 0 | nt | nt | -31 | -34[16.7 µM]
COc1cccc(CCNC(=O)c2ccc(C#N)cc2)c1 | 0 | 0 | -1 | 6 | nt | 0
O=C(NCc1ccccc1)c1ccccc1 | -4 | 2 | nt | nt | -3 | nt
Cc1noc(C)c1NC(=O)Nc1ccc2c(c1)C(=O)N([C@@H](C)CO)C[C@@H](C)[C@H](CN(C)CC1CC1)OCCCC[C@H](C)O2 | -2 | -4 | nt | nt | 2 | -2[16.7 µM]
COc1ccccc1N/C(N)=N/c1nc(CSc2ccc(C)cc2)cc(=O)[nH]1 | nt | nt | 0 | -3 | 5 | 67*
Fc1ccc(N2CCN(Cc3ccccn3)CC2)cc1 | -4 | -1 | 2 | 97* | nt | -1
C=CCOc1cccc(/C=C\c2nc(O)c([N+](=O)[O-])c(=O)[nH]2)c1 | 11 | 1 | -3 | 74 | 7 | 7
